Here are results for 10 compounds from PubChem BioAssay (NCI).

SMILES strings stand for the structures. About 83,000 compounds went through this panel and 20% of them were active in at least one assay; those are over-represented in the sample as a whole.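 Percent growth is the endpoint: 0 to 100 indicates growth inhibition (40 means 60% inhibition), 0 means no net growth, and negative values indicate cell death.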 Unmarked numbers belong to inactive results. Calls of active or inactive are those of the source. The calls were made as follows: active = growth percent below 10; inactive = the rest.

Common to all, as to assay: NCI-60 one-dose screen, 48 h (100 = growth as untreated, 0 = no growth, -100 = all killed)
Holding throughout (details): 10 µM

Test [1] relates to RXF 393 renal.
The test system of test [2] is SK-MEL-5 melanoma.
Test [3] deals with CAKI-1 renal.
Test [4] concerns CCRF-CEM leukemia.
For test [5], the system named is OVCAR-4 ovarian.
For test [6], the system named is T-47D breast.
The test system of test [7] is MDA-MB-435 melanoma.
The subject of test [8] is SW-620 colon.
In test [9] the test system is MCF7 breast.
Test [10] concerns HCT-116 colon.
The subject of test [11] is KM12 colon.
Test [12] concerns A549/ATCC NSCLC.
In test [13] the test system is HCC-2998 colon.
Test [14] concerns SK-MEL-28 melanoma.
In test [15] the test system is OVCAR-8 ovarian.
Test [16] concerns IGROV1 ovarian.
Test [17] deals with EKVX NSCLC.

Regarding `COc1ccc(C2c3sc4ccc(C)cc4c3Oc3nc(N)nc(N)c32)cc1` (configuration not stated), the growth in test [1] was 64.8%; in test [2] it was 92.9%; in test [3] it was 63.3%; in [4] it was 82.8%; in [5], 85.8%; in [6], 61.3%. Besides, the growth in test [7] is 9.83% (active); in [8], 84.8%; in test [9], 53.8%; in test [10], 86.9%; in test [11], 70.9%.

As for `Cc1ccc2sc3c(c2c1)Oc1nc[nH]c(=O)c1C3c1cccc(F)c1` (configuration not stated), the growth in test [12] is 98.7%; in test [1] it was 109%; in [2] it was 96.4%; in test [3] it was 83.2%; in [4], 107%; in [5], 91.7%. Moreover, the growth was 83.9% in [6]; 96.1% in test [7]; 102% in [8]; 60.9% in test [9]; 89.3% in [10]; 118% in [13]. Further, in test [11], the growth is 100%.

Take `Cn1cc(-c2nnc(N)nc2-c2c[nH]c3ccccc23)c2cc(Br)cnc21`: the growth is 55.1% in test [12]; -20.1% (active) in test [1]; -72.8% (active) in test [2]; 49.2% in test [14]; 62% in test [15]; 46.5% in test [5]. The growth in [16] was 35.6%; in [6], 29.4%; in [7], 5.61% (active); in [8], 57.8%; in test [9], 14%; in [10], 22.8%. In test [11], the growth is 51.1%.

For the compound `COc1ccc(C2c3sc4ccc(C)cc4c3Oc3nc[nH]c(=O)c32)cc1` (configuration not stated), the growth in [1] is 85.7%; in test [2], 88.8%; in test [14], 80.9%; in [4] it was 91.7%; in [5], 85.3%; in test [16] it was 83.6%. Moreover, the growth was 83.4% in [6]; -0.755% (active) in [7]; 67.1% in test [8]; 69.6% in test [9]; 90.2% in test [10]; 61.1% in test [11].

Consider `O=C1NC2C=CC=CC2/C1=C1/SC(=S)N(C2CC(=O)N(c3ccc(Br)cc3)C2=O)C1=O` (configuration not stated), for which the growth is 109% in [1]; 100% in test [2]; 101% in [14]; 92.6% in test [17]; 53.9% in test [4]; 93.1% in test [5]. Moreover, the growth in [6] is 82.9%; in test [7] it was 95.7%; in [8], 93.4%; in [9], 45.7%; in [10] it was 103%; in test [11], 81.4%.

`Cc1ccc(COc2ccc(NC(=O)Nc3ccc(Cl)c(C(F)(F)F)c3)cc2)cc1`: the growth is 75.5% in test [1]; 79.9% in [2]; 93.6% in test [14]; 60.7% in test [4]; 66.4% in test [5]; 79.2% in test [16]. For the same compound, the growth in test [6] was 33.7%; in test [7], 86.1%; in test [8], 86.5%; in [9], 41.6%; in test [10] it was 69.7%; in test [13] it was 83.7%.

As to `O=C(CSc1nc2ccccc2c(=O)n1-c1ccc(Cl)cc1)Nc1ccc(-c2nc3ccc([N+](=O)[O-])cc3[nH]2)cc1`, the growth is -5.28% (active) in [1]; 65.3% in test [2]; 21.1% in test [14]; 35.9% in test [17]; 40.8% in test [3]; -12.1% (active) in test [5]. Moreover, the growth in test [16] is 64.2%; in test [6], 6.69% (active); in test [7], 39.6%; in test [8] it was 64.2%; in test [9], 20.9%; in [10] it was 19.1%. Besides, the growth in test [13] is 12.1%; in test [11], 43%.

Consider `COc1ccc(C(=O)COc2ccc(NC(=O)Nc3ccccc3)cc2)cc1`, for which the growth was 80.9% in test [12]; 82.8% in [1]; 94.3% in test [2]; 82.7% in [17]; 72.7% in [3]; 91% in test [4]. Besides, the growth was 87.2% in test [15]; 87.2% in test [5]; 65.6% in [6]; 89.4% in test [7]; 101% in test [8]; 67.2% in test [9]. Besides, the values for the growth in test [10], in test [13] and in [11] were 91%, 105% and 91.6%, respectively.

As for `COc1cccc(C(=O)CSc2nc(-c3ccc(OCc4ccccc4)c(OC)c3)c(C#N)c(=O)[nH]2)c1`, the growth was 93% in [1]; 98.5% in test [2]; 90.8% in [3]; 101% in test [4]; 96.8% in test [5]; 106% in test [16]. Also, the growth in test [6] was 90.7%; in test [7] it was 95.7%; in test [8] it was 102%; in [9] it was 91.3%; in test [10], 99.6%; in test [11], 104%.

As to `CCn1c(SCC(=O)Nc2ccc(-c3nc4ccccc4[nH]3)cc2)nc2ccccc2c1=O`, the growth in test [12] is -71.2% (active); in test [1], -87.1% (active); in test [2], -51.2% (active); in test [17] it was -42.5% (active); in test [3], -99.2% (active); in test [4] it was 44.7%. Moreover, the growth was -84.1% (active) in test [5]; -58.2% (active) in test [6]; -94.7% (active) in test [7]; -35.5% (active) in [8]; -71.7% (active) in [9]; -81.4% (active) in test [10]. Moreover, the growth in test [11] was -14.5% (active).
